A selection: hits, their analogues and other compounds. The true share with any hit is near 19%.
KB-V1 MDR tox: qHTS assay for MDR1-selective chemotherapeutics: Primary screen using the drug-selected MDR subline cells KB-V1. AID 1347076, 2019. 400,000 compounds, 3.4% hits. Potency, µM (series often up to 46.1 µM), hits mostly cytotoxic. KB-V1 MDR cells viability, CellTiter-Glo, 72 h; note: nearly all actives have a fitted effect of over 60% in size
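Cells of the MDR subline KB-V1 are plated, dosed with compound at multiple concentrations, and incubated 72 h at 37 degrees C; CellTiter-Glo is then added and luminescence read after 10 min.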
KB-3-1 cytotox: qHTS assay for MDR1-selective chemotherapeutics: Primary screen using the parental adenocarcinoma cell KB-3-1. KB-3-1 viability, CellTiter-Glo ATP luminescence, 72 h. Potency, µM (top dose mostly 46.1 µM), actives largely listed as cytotoxic. 400,000 compounds, 1.4% hits. AID 1347075, 2019; note: nearly all actives have a fitted effect of over 60% in size
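KB-3-1 cells, DMEM (no phenol red) + 10% FBS; compound by pin transfer, 72 h, 37 °C. Readout: CellTiter-Glo luminescence after 10 min. Data normalized, curve-fitted.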
HT1080-NT tox: qHTS for induction of synthetic lethality in tumor cells producing 2HG: qHTS for the HT-1080-NT fibrosarcoma cell line; HT-1080-NT fibrosarcoma viability, CellTiter-Glo ATP luminescence, 48 h; Potency, µM (top dose mostly 46.1 µM), without a hit: at the top dose activity, negative = less viability, hits mostly cytotoxic; 360,000 compounds, 1.6% hits; AID 686970, 2013;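 note: NT is the 2HG producing partner of a matched IDH1 knockdown line; 0% = DMSO-treated cells and -100% = media-only wells without cells; nearly all actives have a fitted effect of over 55% in size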
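Read-out is CellTiter-Glo luminescence after 10 minutes at room temperature, following 48 hours' compound treatment of HT-1080-NT cells (750 cells/well, RPMI, 5% FBS, 37 degrees C).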
HT1080 IDH1KD tx: qHTS for induction of synthetic lethality in tumor cells producing 2HG: qHTS for the HT-1080-IDH1KD cell line; HT-1080 IDH1 knockdown viability, ATP luminescence, 48 h; Potency, µM (series often up to 46.1 µM), without a hit: at the top dose activity, negative = toxicity, actives largely listed as cytotoxic; 360,000 compounds, 2% hits; AID 686971, 2013;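 note: 0% = DMSO wells and -100% = cell-free medium wells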
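In this qHTS, HT-1080 cells depleted of IDH1 are exposed for 48 h at 37 °C to compound titrations. Toxicity is scored from CellTiter-Glo luminescence, with DMSO as full viability and medium alone as none.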
TDP1 cell CPT: qHTS for Inhibitors of human tyrosyl-DNA phosphodiesterase 1 (TDP1): qHTS in cells in presence of CPT. Potency, µM (doses to about 46.2 µM), without a hit: at the highest dose activity change, negative = growth inhibition, most hits filed as inhibitors. chicken DT40 Tdp1-/-;hTDP1 cells + 20 nM CPT, ATP luminescence, 48 h. 420,000 compounds, 12% hits. AID 686979, 2013; note: nearly all actives have a fitted effect of over 55% in size
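Chicken DT40 Tdp1-/- cells stably complemented with human TDP1 were seeded at 400 cells/well in medium containing 20 nM camptothecin, exposed to pin-transferred compounds, and grown at 37 °C for at least 48 hr. Viability was read as ATP luminescence.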
TDP1 cell noCPT: qHTS for Inhibitors of human tyrosyl-DNA phosphodiesterase 1 (TDP1): qHTS in cells in absence of CPT; 420,000 compounds, 15% hits; AID 686978, 2013; DT40 Tdp1-/- hTDP1 cells, no CPT, ATP luminescence, 48 h; Potency, µM (series often up to 46.2 µM), for the others: at the highest dose activity change, negative = growth inhibition, most hits filed as inhibitors; note: nearly all actives have a fitted effect of over 55% in size
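Camptothecin absent (DMSO only). Human TDP1-complemented DT40 knockout cells, 400 cells/well, 37 °C for minimum 48 hr; ATP measured via CellTiter-Glo, 30 min dark incubation, luminescence.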
* = called active by the depositor; i = inactive; ? = inconclusive; . = no result shown. Calls come from the whole dose curve; as a rule, active = well fitted curve in the direction sought with a large enough effect; inconclusive = small, poorly fitted or top-dose-only effect, or another doubt; inactive = no such curve, though single readings can be large; an effect the other way counts as inactive or inconclusive. Unless noted, % is set by controls: 0 for no effect and ±100 for the full control effect; potency is the fitted concentration of half-maximal effect.

SMILES | KB-V1 MDR tox | KB-3-1 cytotox | HT1080-NT tox | HT1080 IDH1KD tx | TDP1 cell CPT | TDP1 cell noCPT
Cc1ccc(CSCC(=O)N2CCOCC2)cc1 | i | i | 16% | 14% | 6.5µM* | 10µM*
CN(C)C(=O)N1CCc2ccc([N+](=O)[O-])cc21 | i | i | 4% | 17% | -4% | 4%
O=C(C[C@H]1C(=O)N(CCc2ccccc2)C[C@@H]1Cc1ccccc1)Nc1ccc(Br)cc1 | ? | i | -17% | ? | ? | ?
COCCNC(=S)N(CCc1c(C)[nH]c2ccc(Cl)cc12)Cc1cccnc1 | i | i | -7% | -1% | ? | 21µM*
NC(N)=NCCC[C@H](N)C(=O)O | . | . | . | . | -11% | -7%
COCCn1c(=N)c(C(=O)NCC2CCCO2)cc2c(=O)n3ccccc3nc21 (stereo unspecified) | ? | i | . | . | 4% | -9%
CC(C)(C)OC(=O)NCc1ccc(CNC(=O)c2nc[nH]c2C(=O)N2CCN(c3ccccc3)CC2)cc1 | i | i | -1% | -5% | ? | 26µM*
COc1cccc(C(=O)NCCN2C(=O)S/C(=C/c3cccs3)C2=O)c1OC | i | i | -11% | -7% | -25% | ?
O=C(Nc1ccc2c(c1)OCCO2)C1c2ccccc2OCC(=O)N1C1CC1 (stereo unspecified) | i | i | 24% | 12% | 10% | -17%
CC(NC(=O)c1cc(COc2ccc3ncccc3c2)on1)c1ccc(F)cc1 (stereo unspecified) | i | ? | -22% | ? | 6.5µM* | 3.7µM*
Cc1ccc(NC(=O)CN(C)C(=O)Cc2ccc(Cl)cc2Cl)cc1 | i | i | -7% | -14% | 2% | -24%
CCc1ccc(-c2nc(SCC(=O)NCCOC)c(-c3ccc(C)cc3)[nH]2)cc1 | i | i | . | . | -25% | ?
CN(C)c1ccc(/C=C(/NC(=O)c2ccccc2)C(=O)NCCCn2ccnc2)cc1 | i | i | 1% | 0% | 32% | -4%
O=C(/C=C/c1ccccc1[N+](=O)[O-])OCC(=O)c1ccccc1 | i | i | 6% | 6% | -1% | -7%
CCOC(=O)CSc1nc2sc3c(c2c(=O)n1-c1ccccc1)CC(C(C)C)OC3 (stereo unspecified) | ? | i | . | . | ? | ?
COc1cc(CNc2ccc(O)cc2)cc(Br)c1OCc1ccccc1 | i | i | ? | -21% | ? | ?
COc1ccccc1CN(C)CC(=O)Nc1ccccc1-c1ccccc1 | ? | i | -7% | -19% | ? | 23µM*
CCc1ccc(N(CC)C(=O)c2cn(C)c(=O)c3cc(OC)c(OC)cc23)cc1 | i | i | . | . | ? | ?
CCOc1ccc2nc(NC(=O)CS(=O)(=O)c3ccccc3)sc2c1 | i | i | -15% | -21% | -9% | ?
O=C1N[C@@H](Cc2c[nH]c3ccccc23)COC(=O)[C@@H](Cc2ccc(F)cc2)C/C=C\C[C@H]1CC(=O)N(CCO)Cc1ccccc1 | i | ? | -18% | ? | ? | 21µM*
Cc1cc(C)nc(NC(=NCCc2c[nH]c3ccc(Cl)cc23)NC(=O)c2ccccc2C)n1 | i | ? | . | . | . | .
COc1ccccc1CNCc1cc(Br)ccc1OC | ? | i | -27% | ? | ? | 16µM*
CCOC(=O)c1cccc(NC(=O)NC(C)c2c(-n3cccc3)sc3c2CCN(C)C3)c1 (stereo unspecified) | . | . | . | . | 15µM* | 16µM*
Cc1cccc(N2CCN(C(c3ccccc3)c3nnc(-c4ccccc4F)o3)CC2)c1C (stereo unspecified) | i | i | . | . | 15µM* | 23µM*
COc1ccc(-c2nc3c(C(=O)NCCN(C)C)cccc3c3ccccc23)cc1 | 2.3µM* | ? | ? | ? | 1.3µM* | 4.1µM*
SMILES | KB-V1 MDR tox | KB-3-1 cytotox | HT1080-NT tox | HT1080 IDH1KD tx | TDP1 cell CPT | TDP1 cell noCPT
Cn1ncc2nc(SCC(=O)Nc3ccc(Br)cc3F)n(Cc3ccccc3)c(=O)c21 | i | i | . | . | ? | ?
COc1ccccc1OCCn1cc(/C=N/NC(N)=S)c2ccccc21 | i | i | -7% | -14% | ? | 29µM*
C/C(=N\Nc1cc(N2CCOCC2)ncn1)c1ccc(O)cc1 | i | i | 4% | -5% | 8.2µM* | ?
COc1ccc(-c2nc(NC(=O)c3cc(C(C)(C)C)nn3C)sc2C)cc1 | 2.3µM* | i | 16µM* | ? | ? | 21µM*
COc1cccc(/C=C2\SC(=S)N(CCC(=O)NCCc3ccc(O)cc3)C2=O)c1 | ? | ? | ? | ? | 18µM* | ?
O=C(CN1C(=O)COc2ccc(Cl)cc21)Nc1cccc(C(=O)O)c1 | ? | i | . | . | -6% | -8%
COc1ccccc1CNC(=O)CCCn1c(=O)c2ccccc2n(Cc2ccc(F)cc2)c1=O | i | i | . | . | 16µM* | ?
CC(C)(C)NC(=O)c1cccc(NC(=O)c2ccc3c(c2)C(=O)N(C(C)(C)C)C3=O)c1 | ? | i | ? | ? | ? | 10µM*
COc1cc(/C=N/NC(=O)c2cc(-c3ccccc3OC(C)C)nc3ccccc23)ccc1O | 12µM* | 18µM* | -20% | ? | ? | 1.8µM*
CC(C)CN1C(=O)C(=O)N(CC(=O)c2ccc[nH]2)C1=O | i | ? | 0% | 2% | -2% | 1%
Cc1noc(C)c1NC(=O)N1C[C@H](O)COC[C@H]2O[C@@H](CC(=O)NCC3CCCCC3)CC[C@@H]21 | i | i | 13% | 17% | 13% | -2%
CC(C)(C)OC(=O)N1CCC(c2c(C(=O)NCCN3CCOCC3)cnn2-c2ccc(F)cc2)CC1 | i | i | . | . | ? | ?
c1csc(-c2nc(N3CCN(Cc4ccc5c(c4)OCCO5)CC3)c3ccccc3n2)c1 | . | . | -2% | 6% | ? | ?
CCC(C)(C)C1CCC2(CC1)NC(=O)N(CC(=O)N(C)Cc1ccc(OC(F)F)cc1)C2=O (stereo unspecified) | ? | i | -13% | -20% | -97% | 7.3µM*
Cc1ccc(NC(=O)c2c(C)oc3ncn(CC(C)C)c(=O)c23)nc1 | i | i | . | . | 13µM* | 9.2µM*
Cc1nn(CC(=O)NCCCN2CCN(C)CC2)c(=O)c2cc(-c3ccccc3)nn12 | ? | i | 1% | 12% | 5% | 16%

Assay outcomes: PubChem, National Center for Advancing Translational Sciences (NCATS)
